Compound activity deposited in PubChem by SRMLSC.
Rows were chosen to be rich in hits. Some 6.3% of all compounds tested hit in one or more screens of this group.
A340 absorber: compound absorbs light at 340 nm; compound absorbance at 340 nm, fold over control; fold change at 10 µM; 65,000 tested, under 10 active; AID 708;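 active = at 10 µM dose, initial 340 nm absorbance at least 2 fold that of control wells; inactive = change under 2 fold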;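 also: initial absorbance extrapolated from kinetic A340 decline of NADH oxidation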
MK inhibit: inhibitors of Streptococcus pneumoniae mevalonate kinase. purified MK, PK/LDH-coupled NADH absorbance 340 nm. inhibition, % at 10 µM. hit rate 0.48% among 65,000;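 active = ranked among the strongest by inhibition in the single 10 µM screen, a fixed top-ranked set picked for dose follow-up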
Spn PMK inh: inhibitors of Streptococcus pneumoniae phosphomevalonate kinase; hit rate 0.49% among 65,000; AID 539; purified PMK, PK/LDH-coupled NADH absorbance 340 nm; inhibition, % at 10 µM;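 active = top-ranked compounds by inhibition in the single 10 µM screen, taking a fixed number of the strongest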;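 also: 0% = full reaction with DMSO carrier and 100% = background rate without enzyme reaction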
NADH coupling: inhibitors of enzymes used to reach an NAD/NADH endpoint | hit rate 0.02% among 65,000 | coupled PK/LDH NADH assays, four targets | IC50, µM (series often up to 10 µM), for the others: top-dose inhibition;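 active = single-dose screening hits from any of four coupled enzyme assays that gave an IC50 when retested across doses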;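 also: the DPM-DC format reads NADH fluorescence rather than 340 nm absorbance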
Autofluor 339: intrinsic fluorescence of library compounds, ex339/em460 – biochemical, MLSMR library, data from DPM-DC assay, artefact control, profiling panel. compound autofluorescence, ex339/em460 nm, NADH buffer; hits give high values; 1 = no-compound wells, NADH background. fluorescence fold increase at 10 µM. hit rate 5.5% among 65,000. AID 709;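 active = at 10 µM, mean starting fluorescence two-fold or more over control wells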;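 also: signal is the first read of a kinetic run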
Spn DPM-DC inh: S. pneumoniae DPM-DC inhibition | purified DPM-DC, PK/LDH coupled NADH fluorescence | calls only at 10 µM | hit rate 0.49% among 65,000;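 active = the 320 compounds with the highest percent inhibition in the single-dose primary screen, excluding strongly autofluorescent ones, cut at about 32% in these data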;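 also: kinetic rate of NADH fluorescence loss reporting ADP formed by the decarboxylase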
Active calls of the source: *; i = inactive; · = no result shown; + = active, no number.

SMILES | A340 absorber | MK inhibit | Spn PMK inh | NADH coupling | Autofluor 339 | Spn DPM-DC inh
CN(Cc1c(F)cccc1Cl)c1ccc(S(=O)(=O)N2CCOCC2)cn1 | 1 | 0 | 10 | 8% | 2.6* | i
O=C(C1CCC(N2C(=O)C3CC=CCC3C2=O)CC1)N1CCCCC1 (configuration not stated) | 1.1 | 5 | 4 | 3% | 1.1 | i
COc1ccc(NC(=O)CN2c3cccc4cccc(c34)S2(=O)=O)cc1 | 1 | 0 | 13 | 5% | 2.3* | i
COc1cc2ccccc2cc1C(=O)Nc1cccnc1 | 1.1 | 0 | 0 | 0% | 1.3 | i
O=c1c2cnn(-c3ccc(F)cc3)c2ncn1Cc1ccccn1 | 1 | 2 | 2 | 1% | 1.1 | i
CCCc1cc(=O)oc2cc(C)cc(OCc3nn[nH]n3)c12 | 1.1 | 7 | 13 | 10% | 3.8* | ·
Cc1nn(Cc2ccc(C(=O)Nc3nccs3)cc2)c(C)c1Cl | 1 | 8 | 6 | 5% | 1 | i
O=C(Nc1cccc(-c2cn3cccnc3n2)c1)c1ccc2c(c1)OCO2 | 1 | 5 | 10 | 8% | 5.3* | ·
O=C(Cn1c(-c2ccco2)nc2ccccc21)N1CCCCC1 | 1 | 16 | 8 | 8% | 1.4 | i
CCN(CC)c1ccc2cc(NC(=O)CCC(=O)O)c(=O)oc2c1 | 0.99 | 8 | 4 | 3% | 3* | ·
O=C(c1cccc2ccccc12)N1CCN(CC2CC=CCC2)CC1 (configuration not stated) | 1 | 33 | 13 | 15% | 1 | i
CCCCOc1ccccc1C(=O)NCC(=O)O | 1 | 7 | 6 | 5% | 1.1 | i
CC(C)Cc1nc(N2CCN(C(=O)C(C)C)CC2)c(C#N)c2c1CCC2 | 1 | 27 | 3 | 15% | 2.1* | ·
CC1(C)CC2(CCO1)OC(=O)CC2C(=O)NCc1ccccc1 (configuration not stated) | 0.94 | 4 | 13 | 6% | 1.1 | i
CCc1ccc(CN(C)CCc2ccccn2)cc1 | 1 | 52* | 0 | 7% | 1 | i
COc1ccc(NC(=O)NC(C(F)(F)F)C(F)(F)F)cc1 | 1 | 16 | 8 | 8% | 1.1 | i
COC(=O)c1c(C(=O)OC)c2ccncn2c1Cl | 1.1 | 10 | 17 | 24% | 1.7 | +
CCCCOc1ccccc1C1C(C(=O)OC)=CN(CC)C=C1C(=O)OC | 1.1 | 10 | 3 | 7% | 2.2* | ·
CCCCc1c(C)nn(-c2nnc3c4ccccc4n(C)c3n2)c1C | 1.1 | 2 | 0 | 1% | 1.1 | i
Cc1cc(N2C(=O)CCC2=O)n(-c2ccccc2)n1 | 1 | 8 | 5 | 7% | 1.1 | i
O=C1CC(C(=O)Nc2ccccc2C(=O)O)C(c2ccccc2)O1 (configuration not stated) | 1 | 1 | 8 | 3% | 1.2 | i
CCN(CC)CCCN(Cc1cc2cc(OC)ccc2[nH]c1=O)C(=O)Nc1ccc(F)cc1 | 1.1 | 1 | 9 | 9% | 2* | i
CCOC(=O)c1cc2c(=O)n3ccccc3nc2n(CC2CCCO2)c1=NC(C)=O (configuration not stated) | 1 | 10 | 12 | 9% | 2* | i
Cc1ccc(CS(=O)(=O)CCC(=O)N2CCOCC2)cc1 | 1 | 0 | 15 | 5% | 1.1 | i
COc1ccc(NC(=O)C2CCCCN2CC(=O)OCc2ccccc2)cc1OC (configuration not stated) | 1 | 0 | 17 | 6% | 1 | i
SMILES | A340 absorber | MK inhibit | Spn PMK inh | NADH coupling | Autofluor 339 | Spn DPM-DC inh
N#Cc1nc(-c2ccco2)oc1NCCCN1CCOCC1 | 1.1 | 7 | 9 | 8% | 3.6* | ·
CCOC(=O)Nc1cc2c(C)cc(=O)oc2cc1C | 1 | 7 | 9 | 15% | 3.6* | i
CNS(=O)(=O)c1cccc(C(=O)OCC(=O)Nc2ccccc2OC(F)F)c1 | 1 | 0 | 4 | 1% | 1.1 | i
CCOC(=O)c1cc2c(=O)n3cccc(C)c3nc2n(Cc2cccnc2)c1=N | 1 | 6 | 0 | 3% | 2.2* | ·
CC(C)Cc1nc(N2CCN(C(=O)Cc3ccccc3)CC2)c(C#N)c2c1COC(C)(C)C2 | 1 | 2 | 8 | 3% | 1.3 | i
Cc1ccc2cc(C)c(N3CCN(c4ccccn4)CC3)nc2c1 | 1.1 | 0 | 0 | 4% | 1.5 | i
CCCN(CCC)CCNC(=O)c1cc2c(=O)n(C)c3ccccc3c2n1C | 1 | 5 | 10 | 4% | 1.6 | ·
Cc1cc(N2CCOCC2)nc2ccc(NC(=O)CCC(=O)N3CCCCC3)cc12 | 1 | 2 | 11 | 7% | 4.7* | ·
Cc1ccc(OCC(=O)N(C)CCc2ccccn2)cc1 | 1 | 53* | 6 | 20% | 1.1 | i
O=C(CCCCCn1c(=O)[nH]c2ccsc2c1=O)N1CCN(C2CCCCC2)CC1 | 1 | 6 | 10 | 5% | 1 | i
CCOC(=O)c1oc2ccccc2c1NC(=O)COc1ccc(F)cc1 | 1.1 | 8 | 15 | 16% | 3.9* | i
COC(=O)c1cc2c([nH]c3ccccc32)c(C)n1 | 1 | 0 | 14 | 7% | 4.8* | ·
CN1CCN(CCCNC(=O)c2cc3c(-c4ccc(Cl)cc4)nn(C)c3s2)CC1 | 1.1 | 3 | 2 | 3% | 2.1* | ·
CNC(=O)c1cc2c(=O)n3cccc(C)c3nc2n(C(C)C)c1=N | 1.1 | 4 | 0 | 2% | 3.8* | ·
COc1ccc(-c2coc3cc(O)ccc3c2=O)cc1OC | 1.1 | 0 | 17 | 16% | 3.6* | +
COc1ccccc1N=c1oc2cc(O)ccc2cc1C(=O)NCC1CCCO1 (configuration not stated) | 1.1 | 0 | 16 | 11% | 2.9* | i
CCOC(=O)COc1ccc2c(c1)c(C(=O)OCC)c(C)n2CC | 1 | 11 | 13 | 10% | 1.1 | i
O=c1c(-c2ccc(Cl)cc2)coc2c(CN3CCOCC3)c(O)ccc12 | 1.1 | 7 | 15 | 11% | 2.2* | ·
Cc1ccc2c(COC(=O)c3cnc(C)cn3)cc(=O)oc2c1 | 1.1 | 1 | 9 | 3% | 1.1 | i
O=C(CNS(=O)(=O)c1ccc(F)cc1)N1CCN(c2ccccc2)CC1 | 1.1 | 6 | 4 | 3% | 1.1 | i
COc1ccc2[nH]cc(C(=O)N3CCCCC3)c(=O)c2c1 | 1.1 | 9 | 2 | 5% | 2.1* | i
Cc1ccc(C)n1-c1ncn[nH]1 | 0.99 | 2 | 15 | 6% | 1 | i
CCc1cc(=O)oc2cc(OCC(=O)N3CCc4ccccc43)ccc12 | 1 | 2 | 17 | 10% | 3.2* | i
